SMILES strings stand for the structures. Inconclusive results are not listed. Active and inactive are the calls of the source. The call rests on the fitted dose curve.
On the % scale 0 is the no-effect control and ±100 the full control effect.

This test is described as follows: p53 small molecule agonists, cell-based qHTS assay with rat liver microsomes (AID 1963578). As to conditions: HCT-116 p53RE-bla, beta-lactamase ratio, 16 h; series mostly up to 66 µM; activation: at the top concentration. The source says: U.S. Tox21 Program National Center for Advancing Translational Sciences [NCATS] Division of Preclinical Innovation [DPI] U.S. Environmental Protection Agency [EPA] National Institutes of Environmental Health Sciences [NIEHS] National Toxicology Program [NTP] U.S. Food and Drug Administration [FDA] Tox21 Assay Overview: p53, a tumor suppressor protein, is activated following cellular insult, including DNA damage and other cellular stresses. The activation of p53 regulates cell fate by inducing DNA repair, cell cycle arrest, apoptosis, or cellular senescence. The activation of p53, therefore, is a good indicator of DNA damage and other cellular stresses. […] The activation of the reporter gene under culture conditions can be detected by fluorescence intensity. This cell line was used to screen the Tox21 10K compound library in the condition of presence of rat liver microsomes and to identify agonists that activate the p53 signaling pathway after in vitro metabolic activation (Ooka et al., Archive of Toxicology 96:1975-1987, 2022).
Tox21 Assay Protocol Summary: The p53RE-bla cells were dispensed at 4,000cells/3ul/well in 1536-well black-clear bottom plates. After the assay plates were incubated at 37 C, 5% CO2 incubator for 5 hours, 23 nL of compounds dissolved in DMSO, positive controls or DMSO only was transferred to the assay plate. Following compound addition, 3 uL of rat liver microsomes (Molecular Toxicology, Boone, NC) at final concentration of 0.5 mg/mL and 1uL of Beta-Nicotinamide adenine dinucleotide 2-phosphate (NADPH) at final concentration of 0.5 mg/mL were transferred to the assay plate. The plates were incubated at 37 C for 16 hours. 1 uL of LiveBLAzer detection mixture was added to each well and the plates were incubated at room temperature in the dark for 2 h.
For orientation: In qHTS, concentration-response curves come from the screen itself.
With `CCNC(=O)N1CCN(CCCC(c2ccc(F)cc2)c2ccc(F)cc2)CC1`, the “activation” value was 1.34% [at 30.3 µM] (inactive).
`OC[C@@H](O)C(O)[C@@H](O)CO` (stereo not given in full): the “activation” value is -0.446% (inactive).
As for `CC(C)(O)c1ccccc1`, the “activation” value was 0.241% (inactive).
Regarding `CCc1ccc(CC)cc1`, the “activation” value was 8.56% (inactive).
Regarding `Cc1c(C2(c3cc(Br)c(O)c(Br)c3C)OS(=O)(=O)c3ccccc32)cc(Br)c(O)c1Br`, the “activation” value is 66% (inactive).
In the case of `CCN(CC)CC(=O)Nc1c(C)cccc1C(=O)OC`, the “activation” value is -2.13% [at 30.3 µM] (inactive).
Turning to `CCCCCCC`, the “activation” value is 0.855% (inactive).
Take `CCCCCCCCOc1ccccc1C(=O)Nc1ccc(C(=O)OCC[N+](C)(CC)CC)cc1`: the “activation” value is -2.2% [at 30.3 µM] (inactive).
Turning to `CCOC(=O)COc1cc(-n2ncc(C(F)(F)F)c(C)c2=O)c(F)cc1Cl`, the “activation” value is 17.2% (inactive).
For the compound `CCCCCCCCCC(=O)N(C)C`, the “activation” value is -1.84% (inactive).
The result for `CC1(C)S[C@@H]2[C@H](NC(=O)C(c3ccccc3)S(=O)(=O)O)C(=O)N2[C@H]1C(=O)O` (stereo not given in full) reads -4.06% [at 30.3 µM] (inactive); that for `O=C(O)Cc1ccc2c(c1)C(=O)c1ccccc1CO2`, -1.19% [at 30.3 µM] (inactive); that for `CC/C(=C\C(=N/O)C(N)=O)C(C)[N+](=O)[O-]` (stereo not given), 1.77% (inactive).
With `CN1CCC[C@@H]1Cc1c[nH]c2ccc(CCS(=O)(=O)c3ccccc3)cc12`, the “activation” value is 6.53% [at 30.3 µM] (inactive).
Take `N[C@H]1CN(c2c(F)cc3c(=O)c(C(=O)O)cn(C4C[C@H]4F)c3c2Cl)CC12CC2` (stereo not given in full): the “activation” value is 0.599% [at 30.3 µM] (inactive).
The result for `CC1=CP(=O)(c2ccccc2)CC1` (stereo not given) reads -0.588% (inactive); that for `C[C@@H]1CN(c2c(F)c(N)c3c(=O)c(C(=O)O)cn(C4CC4)c3c2F)C[C@H](C)N1`, 0.693% [at 13.6 µM] (inactive).
`CN(C)CCN(Cc1ccc(Cl)cc1)c1ccccn1`: the “activation” value is 6.45% [at 30.3 µM] (inactive).
In the case of `NC1CCN(c2cccc(Cl)n2)CC1`, the “activation” value is 0.758% [at 30.3 µM] (inactive).
`CN1Cc2cc(C(=O)N3CCC(C4CCNCC4)CC3)ccc2N[C@@H](CC(=O)O)C1=O`: the “activation” value is -2.83% [at 30.3 µM] (inactive).
With `CC[C@H]1OC(=O)[C@H](C)[C@@H](O[C@H]2C[C@@](C)(OC)[C@@H](O)[C@H](C)O2)[C@H](C)[C@@H](O[C@@H]2O[C@H](C)C[C@H](N(C)C)[C@H]2O)[C@](C)(OC)C[C@@H](C)C(=O)[C@H](C)[C@@H](O)[C@]1(C)O`, the “activation” value is -2.44% (inactive).
The result for `CC(=O)N[C@@H](CCC(N)=O)C(=O)O` reads 0.802% [at 30.3 µM] (inactive); that for `O=c1[nH]cccc1O`, -3.89% (inactive).
For `Clc1cc(Cl)c(Cl)nc1Cl`, the “activation” value was -2.16% (inactive).
The result for `C[C@@H]1C[C@H]2[C@@H]3CCC4=CC(=O)C=C[C@]4(C)[C@@]3(F)[C@@H](O)C[C@]2(C)[C@@]1(O)C(=O)CO` reads -4.44% (inactive).
Then `CN1CCN(C(c2ccccc2)c2ccccc2)CC1`, with -0.417% [at 30.3 µM] (inactive); and `N#CSCC(=O)O`, with 0.414% [at 30.3 µM] (inactive).
Take `C=CC(=O)OCC1CCCO1` (stereo not given): the “activation” value was -0.557% (inactive).
`Cc1c(C)c2c(c(C)c1OC(=O)CCC(=O)OCCO)CC[C@@](C)(CCC[C@H](C)CCC[C@H](C)CCCC(C)C)O2`: the “activation” value is -0.921% [at 30.3 µM] (inactive).
`Nc1nc(Cl)nc2c1ncn2[C@@H]1O[C@H](CO)[C@@H](O)[C@@H]1F`: the “activation” value was 8.1% [at 30.3 µM] (inactive).
As for `Cc1cc(N)c(S(=O)(=O)O)cc1Cl`, the “activation” value is -1.36% (inactive).
Turning to `CCC(C)c1nccnc1OC` (stereo not given), the “activation” value is 0.0399% (inactive).
Take `CCCCCCCCC(=O)Cl`: the “activation” value was 0.375% (inactive).
As to `CCCCNS(=O)(=O)c1ccc(C)cc1`, the “activation” value is -0.14% (inactive).
On to `C#Cc1ccc(-c2ccccc2F)cc1`, for which the “activation” value is -0.535% [at 30.3 µM] (inactive).
Then `Cc1cc(N)c2cc(NC(=O)Nc3ccc4nc(C)cc(N)c4c3)ccc2n1`, with 1.49% [at 30.3 µM] (inactive).
Regarding `CCCCCC(=O)OCCc1ccccc1`, the “activation” value is -0.477% (inactive).
With `O=C(O)C1(C(=O)O)CCC1.[NH2-].[NH2-].[Pt+2]`, the “activation” value is -0.791% [at 30.3 µM] (inactive).
Then `CCCCOC(=O)C(C)CC` (stereo not given), with 1.27% (inactive); and `CCN(CCC#N)c1ccc(N=Nc2ccc([N+](=O)[O-])cc2)cc1`, with -1.38% (inactive).
